For 40 compounds, outcome results are on record in PubChem BioAssay (EPA / NIEHS).

Results filed as inconclusive are left out. Calls of active or inactive are those of the source. Rule for the calls: active = hit-call score of the fitted dose curve at least 0.9, where 1 is the maximum; inconclusive = response in the unintended direction; inactive = score below 0.9.

A short description of this experiment: Tanguay_ZF_120hpf_SOMI_legacy: (Legacy) Oregon State University Tanguay Lab 120 Hour Post-fertilization zebrafish Assay for Somite Malformation (AID 2283647). Here is the method:
Tanguay_ZF_120hpf_legacy is a whole embryo, multiplexed endpoint assay using zebrafish larvae exposed for 120 hours post fertilization on a 96-well plate.Tanguay_ZF_120hpf_SOMI_legacy is one of one assay component(s) measured or calculated from the Tanguay_ZF_120hpf_legacy assay. It is designed to make measurements of zebrafish development as detected with brightfield microscopy of developing zebrafish embryos.Data from the assay component Tanguay_ZF_120hpf_SOMI_legacy was analyzed into 1 assay endpoints. This assay endpoint, Tanguay_ZF_120hpf_SOMI_legacy, was analyzed in the positive analysis fitting direction relative to DMSO as the negative control and baseline of activity. Using a type of morphology reporter, gain-of-signal activity can be used to understand changes in developmentals as they relate to the whole embryo. To generalize the intended target to other relatable targets, this assay endpoint is annotated to the zebrafish development intended target family, where the subfamily is somitogenesis.
Zebrafish husbandry: Tropical 5D wild-type adult zebrafish were housed in at an approximate density of 1000 per 100 gallon tank at the Sinnhuber Aquatic Research Laboratory, Oregon State University, Corvallis, OR. Each tank was kept at standard laboratory conditions of 28C on a 14-h light/10-h dark photoperiod in fish water consisting of reverse osmosis water supplemented with a commercially available salt (Instant Ocean). Spawning funnels were placed into the tanks the night prior, and embryos were collected and staged. To increase bioavailability, the chorion was enzymatically removed using pronase (63.6mg/ml, >/= 3.5U/mg, Sigma-Aldrich: P5147) at 4 hours post fertilization (hpf) using a custom automated dechorionator.Chemical exposures: Six hpf dechorionated embryos were placed 1 embryo per well in a 96-well plate prefilled with 90 ul of EM using automated embryo placement systems (AEPS). Ten microliters of each row of dilution plate 2 was added to 2 exposure plates. The final DMSO concentration used was 0.64% (vol/vol). Thirty-two embryos were also exposed to 5uM trimethyltin chloride (positive control). Plates were sealed to prevent evaporation and foil covered to reduce light exposure and kept in a 28C incubator. Embryos were statically exposed until 120 hpf. At 24 hpf, embryos were assessed for photomotor response using a custom photomotor response analysis tool (PRAT) and for developmental toxicity endpoints (MO24: mortality at 24 hpf, DP: developmental progression, SM: spontaneous movement, and NC: notochord distortion). At 120 hpf, locomotor activity was measured using Viewpoint Zebralab and assessed for 18 endpoints. Zebrafish acquisition and analysis program (ZAAP), a custom program designed to inventory, acquire, and manage zebrafish data, was used to collect developmental endpoints as either present or absent (i.e., binary responses were recorded). If mortality occurred for an embryo (at either 24 or 120 hpf), the non-mortality endpoints were not measured.
With `CCCCCCCCN(C)C`, the outcome was inactive. As to `Cc1ccc(S(=O)(=O)NC(=O)NN2CCCCCC2)cc1`, the compound was classed as inactive. For the compound `O=c1[nH]cnc2c1ncn2[C@H]1CC[C@@H](CO)O1`, the result was inactive. Consider `CC(C)CCCCCCOC(=O)C1CCCCC1C(=O)OCCCCCCC(C)C` (stereo not given), for which the compound was called inactive. In the case of `C[C@@H](Oc1ccc(CNC(=O)c2cccnc2Oc2ccc3c(c2)OCO3)c(F)c1)C(=O)O` it was “inactive”; in that of `NC(=O)N1c2ccccc2C=Cc2ccccc21`, “inactive”.

Take `O=S1(=O)CCCO1`: the compound was classed as inactive. Turning to `CCCCC(CC)C(=O)OCCOCCOCCOC(=O)C(CC)CCCC` (stereo not given), the compound was called inactive. `CCCCCCCCCCCCCCO`: the call was inactive.

Regarding `CCCc1ccccc1`, the compound was called inactive. In the case of `NC(=O)NN=Cc1ccc([N+](=O)[O-])o1` it was “inactive”; in that of `NC(N)=O`, “inactive”; in that of `O=C(NO)C1(NS(=O)(=O)c2ccc(Oc3ccc(F)cc3)cc2)CCOCC1`, “inactive”. On to `OCC(CO)(CO)CO`, for which the call was inactive. Regarding `CCCCOC(=O)c1ccccc1`, the compound was called inactive. In the case of `O=C(O)c1ccc2c(c1)nc(C(=O)NC1CCN(C3CC3)CC1)n2Cc1cc(-c2ccc(Cl)s2)on1` it was “inactive”; in that of `CCc1ccc(O)c(C(C)(C)C)c1`, “inactive”. As to `OC[C@H]1O[C@@H]2O[C@H]3[C@H](O)[C@@H](O)[C@@H](O[C@H]4[C@H](O)[C@@H](O)[C@@H](O[C@H]5[C@H](O)[C@@H](O)[C@@H](O[C@H]6[C@H](O)[C@@H](O)[C@@H](O[C@H]7[C@H](O)[C@@H](O)[C@@H](O[C@H]1[C@H](O)[C@H]2O)O[C@@H]7CO)O[C@@H]6CO)O[C@@H]5CO)O[C@@H]4CO)O[C@@H]3CO`, the result was inactive. The entry for `O=S(=O)(O)c1ccc(N=Nc2c(O)ccc3cc(S(=O)(=O)O)ccc23)cc1` is “inactive”; for `CCCCN1C(=O)[C@@H]([C@H](O)C2CCCCC2)NC(=O)C12CCN(Cc1ccc(Oc3ccc(C(=O)O)cc3)cc1)CC2` it is “inactive”; for `C=CCc1cc(S(=O)(=O)c2ccc(O)c(CC=C)c2)ccc1O` it is “inactive”. In the case of `CCCCCOC(C)=O` it was “inactive”; in that of `CC(=O)c1ccccc1`, “inactive”; in that of `CCCCCCCCCCCCCCCCOS(=O)(=O)O`, “inactive”. In the case of `CCOc1ccc2[nH]cc(C(=O)NCc3ccccc3)c(=O)c2n1` it was “inactive”; in that of `CCCCCCCC/C=C\CCCCCCCC(=O)OC[C@@H](O)[C@H]1OC[C@H](O)[C@H]1O`, “inactive”. With `OCCNCCO`, the result was inactive. On to `CCOC(N)=O`, for which the call was inactive. The entry for `CC(C)c1nnc2ccc(-c3ocnc3-c3cc(F)ccc3F)cn12` is “inactive”; for `CCCCCCCCCC` it is “inactive”; for `CC(C)CC(C)O` (stereo not given) it is “inactive”. Turning to `NNC(=O)c1ccncc1`, the result was inactive. In the case of `O=C1CN(N=Cc2ccc([N+](=O)[O-])o2)C(=O)N1` it was “inactive”; in that of `CC(C)C(=O)Nc1ccc([N+](=O)[O-])c(C(F)(F)F)c1`, “inactive”; in that of `Cc1ncc([C@@H](CCCCCCc2ccc3c(n2)NCCC3)CC(=O)O)cn1`, “inactive”. In the case of `COc1cc(C(C)C)c2c(c1)S(=O)(=O)N(COc1cc(=O)n3cccc(OCCN4CCCCC4)c3n1)C2=O` it was “inactive”; in that of `C=CN1CCCC1=O`, “inactive”. The entry for `CCn1nc(C)c2c1C(=O)NCC(c1ccc(O)cc1)=N2` is “inactive”. As to `NC(=O)N(O)[C@@H]1COc2cc(OCc3ccccc3)ccc21`, the compound was classed as inactive.

For the compound `OC(CCl)CCl`, the call was inactive.
